Results taken from PubChem BioAssay AID1159580 (chemical genetic matrix, 2015).
About 2,000 (36%) of roughly 5,500 compounds were called active. Roughly 18% stayed inconclusive and do not appear here. Cut-off read from the data, not from the text of the source: active = normalized growth mostly below about 0.91 (no sharp cut-off); inconclusive = no clear call, values can overlap the other calls; inactive = mostly above about 0.92. Some of the results follow.

Experiment: chemical genetic growth profiling, strain panel (AID 1159580);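 note: tested at 20 µM; growth read once vehicle control cultures reached saturation at 30 °C; 1 = growth at the plate median or of vehicle wells; lower values mean less growth of the strain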
Conditions: growth OD

Measured: normalized growth

CC(C)CCCC(C)C1CCC2C3=CC[C@H]4C[C@@H](O)CC[C@]4(C)C3CC[C@@]21C (some centres not stated)
inactive: S. cerevisiae deletion strains, locus YJR066W, strain TOR1, active compounds read low 0.943 | S. cerevisiae deletion strains, locus YJR075W, strain HOC1, active compounds read low 0.995 | S. cerevisiae deletion strains, locus YKL009W, strain mrt4, active compounds read low 0.997 | S. cerevisiae deletion strains, locus YKL068W, active compounds read low 1 | S. cerevisiae deletion strains, locus YKL085W, strain MDH1 (second series), active compounds read low 0.988 | S. cerevisiae deletion strains, locus YKL085W, strain MDH1, active compounds read low 0.988 | S. cerevisiae deletion strains, locus YKL160W, strain elf1, active compounds read low 0.964 | S. cerevisiae deletion strains, locus YKR001C, strain vps1, active compounds read low 0.983 | S. cerevisiae deletion strains, locus YKR026C, strain gcn3, active compounds read low 0.999 | S. cerevisiae deletion strains, locus YKR091W, strain srl3, active compounds read low 0.967 | S. cerevisiae deletion strains, locus YLL001W, strain dnm1, active compounds read low 0.988 | S. cerevisiae deletion strains, locus YLL026W, active compounds read low 0.988 | S. cerevisiae deletion strains, locus YLL041C, strain sdh2, active compounds read low 0.975 | S. cerevisiae deletion strains, locus YLR027C, strain aat2, active compounds read low 0.982 | S. cerevisiae deletion strains, locus YLR039C, strain RIC1, active compounds read low 0.828 | S. cerevisiae deletion strains, locus YLR058C, strain SHM2, active compounds read low 1.02 | S. cerevisiae deletion strains, locus YLR102C, strain apc9, active compounds read low 0.99 | S. cerevisiae deletion strains, locus YLR113W, strain HOG1, active compounds read low 1.03 | S. cerevisiae deletion strains, locus YLR221C, strain rsa3, active compounds read low 0.946 | S. cerevisiae deletion strains, locus YLR258W, strain gsy2, active compounds read low 1 | S. cerevisiae deletion strains, locus YLR262C, strain YPT6 (second series), active compounds read low 0.859 | S. cerevisiae deletion strains, locus YLR262C, strain YPT6, active compounds read low 0.816 | S. cerevisiae deletion strains, locus YLR268W, strain sec22, active compounds read low 0.978 | S. cerevisiae deletion strains, locus YLR320W, strain mms22, active compounds read low 0.952 | S. cerevisiae deletion strains, locus YLR330W, strain CHS5, active compounds read low 1.04 | S. cerevisiae deletion strains, locus YLR342W, strain FKS1 (second series), active compounds read low 1.04 | S. cerevisiae deletion strains, locus YLR342W, strain FKS1, active compounds read low 0.994 | S. cerevisiae deletion strains, locus YLR357W, strain rsc2, active compounds read low 1.04 | S. cerevisiae deletion strains, locus YLR370C, strain arc18, active compounds read low 0.964 | S. cerevisiae deletion strains, locus YLR371W, strain rom2, active compounds read low 0.998 | S. cerevisiae deletion strains, locus YLR384C, strain iki3, active compounds read low 0.985 | S. cerevisiae deletion strains, locus YLR418C, strain cdc73, active compounds read low 0.943 | S. cerevisiae deletion strains, locus YML016C, strain PPZ1, active compounds read low 1.01 | S. cerevisiae deletion strains, locus YML032C, strain rad52, active compounds read low 1 | S. cerevisiae deletion strains, locus YML120C, strain ndi1, active compounds read low 0.965 | S. cerevisiae deletion strains, locus YML124C, strain tub3, active compounds read low 0.996 | S. cerevisiae deletion strains, locus YMR058W, strain fet3, active compounds read low 0.965 | S. cerevisiae deletion strains, locus YMR078C, strain ctf18, active compounds read low 0.989 | S. cerevisiae deletion strains, locus YMR125W, strain sto1, active compounds read low 1 | S. cerevisiae deletion strains, locus YMR129W, active compounds read low 0.992 | S. cerevisiae deletion strains, locus YMR205C, strain PFK2, active compounds read low 1 | S. cerevisiae deletion strains, locus YMR223W, strain ubp8, active compounds read low 0.99 | S. cerevisiae deletion strains, locus YMR231W, strain pep5, active compounds read low 0.991 | S. cerevisiae deletion strains, locus YMR263W, strain SAP30, active compounds read low 1.03 | S. cerevisiae deletion strains, locus YMR307W, strain GAS1, active compounds read low 1.05 | S. cerevisiae deletion strains, locus YNL067W, strain RPL9B, active compounds read low 0.991 | S. cerevisiae deletion strains, locus YNL071W, strain lat1, active compounds read low 0.932 | S. cerevisiae deletion strains, locus YNL183C, strain NPR1, active compounds read low 0.939 | S. cerevisiae deletion strains, locus YNL209W, strain ssb2, active compounds read low 0.987 | S. cerevisiae deletion strains, locus YNL233W, strain BNI4, active compounds read low 0.984 | S. cerevisiae deletion strains, locus YNL248C, strain rpa49, active compounds read low 0.922 | S. cerevisiae deletion strains, locus YNL250W, strain rad50, active compounds read low 0.999 | S. cerevisiae deletion strains, locus YNL271C, strain bni1, active compounds read low 0.994 | S. cerevisiae deletion strains, locus YNL298W, strain CLA4, active compounds read low 0.985 | S. cerevisiae deletion strains, locus YNL307C, strain MCK1, active compounds read low 0.996 | S. cerevisiae deletion strains, locus YNL322C, strain KRE1 (second series), active compounds read low 0.98 | S. cerevisiae deletion strains, locus YNR049C, strain mso1, active compounds read low 0.982 | S. cerevisiae deletion strains, locus YNR052C, strain pop2, active compounds read low 0.984 | S. cerevisiae deletion strains, locus YOL012C, strain htz1 0.805 | S. cerevisiae deletion strains, locus YOL147C, strain pex11, active compounds read low 0.994 | S. cerevisiae deletion strains, locus YOR001W, strain rrp6, active compounds read low 0.946 | S. cerevisiae deletion strains, locus YOR061W, strain CKA2, active compounds read low 1.01 | S. cerevisiae deletion strains, locus YOR069W, strain VPS5, active compounds read low 1.01 | S. cerevisiae deletion strains, locus YOR070C, strain gyp1, active compounds read low 0.985 | S. cerevisiae deletion strains, locus YOR080W, strain dia2, active compounds read low 0.981 | S. cerevisiae deletion strains, locus YOR083W, strain WHI5, active compounds read low 0.947 | S. cerevisiae deletion strains, locus YOR106W, strain vam3, active compounds read low 0.935 | S. cerevisiae deletion strains, locus YOR136W, strain idh2, active compounds read low 0.993 | S. cerevisiae deletion strains, locus YOR144C, strain elg1, active compounds read low 0.998 | S. cerevisiae deletion strains, locus YOR184W, strain ser1, active compounds read low 0.969 | S. cerevisiae deletion strains, locus YOR231W, strain MKK1, active compounds read low 0.976 | S. cerevisiae deletion strains, locus YOR265W, strain rbl2, active compounds read low 0.985 | S. cerevisiae deletion strains, locus YOR270C, strain vph1, active compounds read low 0.794 | S. cerevisiae deletion strains, locus YOR290C, strain snf2, active compounds read low 1.01 | S. cerevisiae deletion strains, locus YOR316C, strain cot1, active compounds read low 0.988 | S. cerevisiae deletion strains, locus YPL051W, strain arl3, active compounds read low 0.951 | S. cerevisiae deletion strains, locus YPL078C, strain atp4, active compounds read low 0.925 | S. cerevisiae deletion strains, locus YPL106C, strain sse1, active compounds read low 1.03 | S. cerevisiae deletion strains, locus YPL240C, strain hsp82, active compounds read low 0.97 | S. cerevisiae deletion strains, locus YPL241C, strain CIN2, active compounds read low 1.01 | S. cerevisiae deletion strains, locus YPL256C, strain CLN2, active compounds read low 1 | S. cerevisiae deletion strains, locus YPR119W, strain clb2, active compounds read low 0.99 | S. cerevisiae deletion strains, locus YPR141C, strain kar3, active compounds read low 0.994 | S. cerevisiae deletion strains, locus YPR163C, strain tif3, active compounds read low 0.994 | S. cerevisiae deletion strains, locus YPR167C, strain met16, active compounds read low 1.01 | S. cerevisiae deletion strains, strain wtn01, active compounds read low 0.97 | S. cerevisiae strains, strain wild type, active compounds read low 1.04
